Data reported in PubChem BioAssay.
Calls of active or inactive are those of the source. Unless noted, the rule behind the calls is not given here.

How the values were obtained:
[1] = HepG2 liver cancer cell viability effects, profiling panel, resazurin fluorescence, 24 h, PK04 Diversity Set (AID 1172); conditions: higher = more signal; note: test concentration not given here
[2] = basal S. cerevisiae growth modulation, no modifier, primary screen, OD600, strain BY4716, 24 h, basal condition (AID 1173); conditions: OD600, 24 h, higher = more signal, called active from +8 up or from −8 down
[3] = MM1S myeloma cell viability, profiling panel, resazurin fluorescence, basal, 24 h, PK04 Diversity Set (AID 1174); conditions: higher = more signal, called active from +8 up or from −8 down;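 note: MM1S multiple myeloma cell line; test concentration not given here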
[4] = target: Dihydroorotate dehydrogenase (quinone), mitochondrial (Plasmodium falciparum (isolate 3D7)) (UniProt Q08210); assay: PfDHODH enzyme inhibitors, primary screen, biochemical, C-terminal His tag, absorbance 600 nm (AID 1175); conditions: DCIP absorbance 600 nm, higher = more signal, called active from +8 up or from −8 down;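 note: recombinant parasite enzyme with a five histidine tag at its C terminus; test concentration not given here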
[5] = P. aeruginosa biofilm formation inhibitors, primary screen, strain PAO1, LB-PBS medium, absorbance 600 nm (AID 1176); note: test concentration not given here; conditions: P. aeruginosa PAO1 growth/biofilm, A600, 12 h; higher = more signal
[6] = S. cerevisiae RM11-1a growth modifiers, primary screen, strain RM11-1a, OD600, basal, 24 h (AID 1177); conditions: OD600, 24 h, higher = more signal, called active from +8 up or from −8 down;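 note: cultures grown under basal conditions with no added stressor; test concentration not given here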
[7] = E. coli acrAB mutant growth effects, primary screen, E. coli filamentation inducers, strain DRC39, OD650, 24 h (AID 1178); conditions: higher = more signal, called active from +8 up or from −8 down;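 note: growth measured as culture turbidity by optical density at 650 nm; test concentration not given here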
[8] = E. coli acrAB mutant growth effects, primary screen, E. coli filamentation inducers, strain DRC39, OD650, 48 h (AID 1179);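 note: screen aims at cell division blockers that make cells filament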; conditions: E. coli DRC39 delta-acrAB growth, higher = more signal, called active from +8 up or from −8 down
[9] = RPMI8226 myeloma cell viability, profiling panel, resazurin fluorescence, basal, 24 h, PK04 Diversity Set (AID 1180); conditions: higher = more signal;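 note: RPMI8826 multiple myeloma cell line at 5000 cells per well; test concentration not given here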
[10] = target: E3 ubiquitin-protein ligase XIAP (Homo sapiens) (UniProt P98170); assay: XIAP binders, primary screen, biophysical, small-molecule microarray, fluorescence 635 nm (AID 1181); conditions: small-molecule microarray binding, higher = more signal;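 note: score merges 667 nm emission and signal to noise over triplicate slides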
E3 ubiquitin-protein ligase XIAP (Homo sapiens), sequence (P98170 whole entry, looked up): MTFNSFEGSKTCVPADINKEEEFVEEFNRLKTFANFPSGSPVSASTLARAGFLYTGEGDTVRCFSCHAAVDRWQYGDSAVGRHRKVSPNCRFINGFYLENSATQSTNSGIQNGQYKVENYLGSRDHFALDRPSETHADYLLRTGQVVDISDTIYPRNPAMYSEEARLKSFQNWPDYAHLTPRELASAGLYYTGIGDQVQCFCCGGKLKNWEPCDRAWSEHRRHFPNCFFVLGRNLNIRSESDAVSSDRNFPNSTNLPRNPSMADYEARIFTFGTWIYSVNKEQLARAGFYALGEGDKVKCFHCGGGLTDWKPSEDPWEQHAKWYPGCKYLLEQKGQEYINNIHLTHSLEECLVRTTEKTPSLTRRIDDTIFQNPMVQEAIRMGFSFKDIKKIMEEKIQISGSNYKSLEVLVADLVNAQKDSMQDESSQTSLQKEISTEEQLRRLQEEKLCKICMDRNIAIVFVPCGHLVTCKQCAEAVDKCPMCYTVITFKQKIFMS

Dihydroorotate dehydrogenase (quinone), mitochondrial (Plasmodium falciparum (isolate 3D7)), sequence (Q08210 whole entry, looked up): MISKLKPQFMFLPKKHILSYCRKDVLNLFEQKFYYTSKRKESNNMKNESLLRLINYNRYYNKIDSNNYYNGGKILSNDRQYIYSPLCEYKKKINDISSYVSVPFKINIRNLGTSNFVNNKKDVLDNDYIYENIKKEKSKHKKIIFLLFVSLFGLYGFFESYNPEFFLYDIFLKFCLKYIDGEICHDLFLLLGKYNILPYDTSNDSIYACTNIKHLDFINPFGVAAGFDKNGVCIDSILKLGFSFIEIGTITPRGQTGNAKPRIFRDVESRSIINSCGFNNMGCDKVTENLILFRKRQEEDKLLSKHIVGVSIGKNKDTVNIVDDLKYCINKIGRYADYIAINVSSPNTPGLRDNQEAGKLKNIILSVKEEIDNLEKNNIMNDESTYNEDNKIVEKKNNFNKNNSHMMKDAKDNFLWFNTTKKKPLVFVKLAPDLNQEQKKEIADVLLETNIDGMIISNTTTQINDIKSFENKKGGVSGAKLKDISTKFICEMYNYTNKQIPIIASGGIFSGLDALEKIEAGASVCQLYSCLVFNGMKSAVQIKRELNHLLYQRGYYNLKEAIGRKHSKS

Row | Structure (SMILES) | z-score [1] | z-score [2] | z-score [3] | composite z-score [4] | z-score [5] | z-score [6] | z-score [7] | z-score [8] | z-score [9] | composite z-score [10]
1 | COCCCNC(=O)[C@]1(Cc2ccccc2CN=[N+]=[N-])N=C(c2ccc(OCCCO)cc2)O[C@@H]1c1ccccc1N=[N+]=[N-] | -1.99 | 0.234 (inactive) | -4.37 (inactive) | 0.553 (inactive) | 1.24 (inactive) | 0.995 (inactive) | 0.703 (inactive) | 0.692 (inactive) | -3.63 | 0.43
2 | O=C(CS)NCCCCCCNC(=O)[C@H]1C[C@H]2C(=O)NCC(=O)N2[C@H]1c1cccc(OCCO)c1 | -0.39 | -0.462 (inactive) | -0.0674 (inactive) | -0.59 (inactive) | 0.339 (inactive) | 0.0796 (inactive) | 0.469 (inactive) | -0.814 (inactive) | -0.348 | 0.0269
3 | C[N+](C)(C)CCCC[C@@H]1NC(=O)[C@H]2C[C@@H](C(=O)O)[C@@H](c3ccc(O)cc3)N2C1=O | 0.363 | -1.58 (inactive) | 1.03 (inactive) | -0.406 (inactive) | 0.475 (inactive) | -0.944 (inactive) | 1.38 (inactive) | 1.57 (inactive) | 0.925 | -0.0595
4 | C=CCC(OC(C)=O)[C@@H]1[C@@H](N(Cc2cccc3ccccc23)C(=O)c2ccc(C)cc2)c2cc(OCCCO)ccc2N1C(=O)Cc1ccc2ccccc2c1 (stereo not given in full) | 0.0546 | -1.34 (inactive) | 0.802 (inactive) | -2.08 (inactive) | 0.0642 (inactive) | -1.31 (inactive) | 0.72 (inactive) | 1.28 (inactive) | 0.608 | 0.0264
5 | C=CC[C@@]1(C(=O)NCCCOC)N=C(c2ccc(OCCCO)cc2)O[C@@H]1c1ccccc1CN=[N+]=[N-] | 0.891 | -0.574 (inactive) | 0.961 (inactive) | 0.346 (inactive) | -0.248 (inactive) | -0.343 (inactive) | 0.914 (inactive) | 0.831 (inactive) | 0.803 | 0.289
6 | COc1ccc([Si](C)(C)[C@H]2[C@H](CC(=O)N3CCC[C@H]3CO)O[C@@]3(C(=O)N(C)c4ccccc43)[C@@H]2C)cc1 | -0.395 | 0.264 (inactive) | -0.212 (inactive) | -0.269 (inactive) | 1.32 (inactive) | 0.554 (inactive) | 0.133 (inactive) | -0.0566 (inactive) | -0.418 | 0.0473
7 | O=C1c2ccccc2[C@](Cc2ccccc2I)(C(=O)NCCN2CCOCC2)[C@H](c2ccc(CO)cc2)N1Cc1ccccc1C(F)(F)F | -0.936 | -1.14 (inactive) | -0.269 (inactive) | -0.584 (inactive) | 0.0435 (inactive) | -0.538 (inactive) | 0.0398 (inactive) | -0.46 (inactive) | -0.606 | -0.0095
8 | COCCCNC(=O)[C@@]1(Cc2ccccc2I)c2ccccc2C(=O)N(Cc2ccccc2C(F)(F)F)[C@H]1c1ccc(CO)cc1 | 0.331 | -0.088 (inactive) | 0.377 (inactive) | 0.543 (inactive) | -0.963 (inactive) | 1.38 (inactive) | 0.309 (inactive) | 0.324 (inactive) | 0.426 | -0.223
9 | C=CCNC(=O)[C@H]1[C@@H]2C(=O)O[C@@H](c3ccccc3)[C@@H](c3ccccc3)N2[C@@H](c2ccc(O)cc2)[C@]12C(=O)N(C(=O)OCCOC)c1ccc(C#Cc3ccc(OC)cc3)cc12 | 0.267 | 0.469 (inactive) | -0.466 (inactive) | -0.208 (inactive) | 0.485 (inactive) | 0.539 (inactive) | -1.2 (inactive) | -0.844 (inactive) | -0.772 | -0.0427
10 | COc1c(C)cc(-c2nc(-c3ccccc3)c3c(c2C)CO[Si]3(C(C)C)C(C)C)cc1C | 1.16 | 0.709 (inactive) | 0.032 (inactive) | 0.08 (inactive) | 0.845 (inactive) | -0.0161 (inactive) | 0.187 (inactive) | 0.135 (inactive) | 0.199 | 0.53
11 | Cc1cccc([C@H]2C[C@H]3C(Br)=C[C@@]2(CO)C(=O)[C@]32CO2)c1 | 0.888 | -5.63 (inactive) | -0.398 (inactive) | -0.287 (inactive) | 0.343 (inactive) | -0.169 (inactive) | 0.258 (inactive) | 0.294 (inactive) | 0.214 | 0.273
12 | COc1ccc([Si](C)(C)[C@H]2[C@H](CC(=O)N3CCC[C@H]3CO)O[C@@]3(C(=O)N(Cc4cccc(N5CCCCC5=O)c4)c4ccccc43)[C@@H]2C)cc1 | 0.276 | -0.953 (inactive) | -0.0453 (inactive) | -3.28 (inactive) | -0.234 (inactive) | 0.64 (inactive) | 0.957 (inactive) | 0.965 (inactive) | -0.185 | -0.0126
13 | COc1cc(CO)cc(I)c1O[C@H]1C=C(C(=O)NCCO)C[C@@H](N(CCN2CCOCC2)C(=O)C2CCCO2)[C@@H]1O (stereo not given in full) | 0.687 | -0.371 (inactive) | -0.202 (inactive) | 0.826 (inactive) | -0.365 (inactive) | 0.772 (inactive) | 2.09 (inactive) | 1.21 (inactive) | 0.716 | -0.117
